What all share (test): NCI-60 one-dose screen, 48 h (100 = growth as untreated, 0 = no growth, -100 = all killed)
What all share (details): 10 µM unless noted

In assay [1] the test system is SK-MEL-2 melanoma.
In assay [2] the test system is EKVX NSCLC.
Assay [3] relates to SN12C renal.
The test system of assay [4] is UO-31 renal.
Assay [5] has as its system TK-10 renal.
For assay [6], the system named is ACHN renal.
For assay [7], the system named is A498 renal.
The subject of assay [8] is CCRF-CEM leukemia.
Assay [9] relates to MOLT-4 leukemia.
Assay [10] concerns SR leukemia.

Here are results for 13 compounds from PubChem BioAssay (NCI).

Compounds without any hit were thinned out: in the full panel of roughly 83,000, 20% have a hit.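 Assay: single dose, 48 h. Readout: percent growth (0 = no net growth; negative = cell death). Active: <10.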 Unmarked numbers belong to inactive results. Calls of active or inactive are those of the source.

In the case of `O=C(CN1N=C(c2ccc(F)cc2)CCC1=O)Nc1nccs1`, the growth in assay [1] was 101%; in assay [2], 98.3%; in assay [3] it was 96.9%; in [4] it was 87.6%; in assay [5], -95.6% (active); in assay [6], 107%. In addition, the growth was 84.1% in assay [7], 94% in assay [8], 97.5% in [9] and 92.8% in [10].
For the compound `O=C(CCCC(=O)Nc1ccc(-n2nnc3cc(Cl)c(Cl)cc32)cc1)Nc1ccc(-n2nnc3cc(Cl)c(Cl)cc32)cc1`, the growth in assay [1] was 53.8%; in [2], 64.4%; in [3] it was 40.5%; in [4], 79.8%; in [5] it was 84%; in assay [6], 66.2%. Further, the growth in assay [7] is 36.5%; in assay [8] it was 77.6%; in [9], 91.1%; in [10], 51.2%.
Turning to `NC(N)=NC(N)=Nc1cc2ccccc2c2ccccc12`, the growth in assay [1] is 5.61% (active); in assay [2], 58%; in assay [3], 35.4%; in [4] it was 32.6%; in assay [5], 20.8%; in assay [6], 22.9%. The growth in assay [7] was 26%; in assay [8], 38.6%; in assay [9], 9.61% (active); in [10] it was -2.98% (active).
For the compound `C=C1C(=O)O[C@H]2[C@H]1CC/C(C=Nc1c(N)cc(C(F)(F)F)cc1Br)=C\CC[C@@]1(C)O[C@@H]21`, the growth in assay [1] was -31.6% (active); in assay [2], 18.1%; in assay [3], -21.8% (active); in assay [4], -71.5% (active); in assay [5], -27.3% (active); in assay [6], -44.6% (active). The growth in [7] is 55.2%; in [8] it was 2.83% (active); in assay [9], -2.99% (active); in assay [10], -4.04% (active).
Regarding `COc1ccc2[nH]c3nc4cnccc4cc3c2c1`, the growth in assay [1] was 110%; in [2] it was 72.2%; in assay [3], 101%; in [4], 71.2%; in assay [5], 111%; in assay [6], 98.3%. For the same compound, the growth in assay [7] is 114%; in [8], 98.1%; in assay [9], 102%; in [10], 103%.
Consider `COC(=O)/C=C/c1cc(OC)c2c(c1)[C@@H](C(=O)OC)[C@H](c1ccc(OC)c(OC)c1)O2`, for which the growth in [1] was 31.4%; in [2], 38.5%; in [3] it was 45.5%; in assay [4], 45.9%; in assay [5] it was 64.1%; in assay [6], 44.4%. Moreover, the growth is 22.1% in assay [7], 18.7% in assay [8], 22.9% in assay [9] and 26% in [10].
As for `O=S(=O)(Nc1nccs1)c1ccc(Nc2nc(-c3ccncc3)cs2)cc1`, the growth in assay [1] was 105%; in assay [2], 107%; in assay [3], 97.4%; in assay [4], 101%; in [5] it was 120%; in [6] it was 99.5%. Also, the growth in assay [7] was 113%; in assay [8], 104%; in [9] it was 117%; in [10], 111%.
As for `C=C(C)[C@@H]1CC[C@]2(C(=O)OCCOCCOCC[P+](c3ccccc3)(c3ccccc3)c3ccccc3)CC[C@]3(C)[C@H](CC[C@@H]4[C@@]5(C)CC[C@H](C)C(C)(C)[C@@H]5CC[C@]43C)[C@@H]12`, the growth in [1] was -71.3% (active); in assay [2], -67.2% (active); in assay [3], -75.9% (active); in assay [4], -89.8% (active); in assay [5] it was -88.6% (active); in assay [6], -92.6% (active). The growth in [7] was -93.7% (active); in assay [8] it was -63% (active); in assay [9] it was -75.4% (active); in assay [10] it was -56.8% (active).
In the case of `Nc1c(C(=O)Nc2cccc3ccccc23)sc2nc3c(cc12)CCCCC3`, the growth in [1] was 50.5%; in [2], 40.4%; in [3], 43.4%; in assay [4], 51.9%; in assay [5] it was 62.8%; in assay [6], 53.6%. Further, the growth in [7] was -1.52% (active); in assay [8], 9.18% (active); in assay [9] it was 15.9%; in assay [10], 19.9%.
As to `CC1CCN(CCCCCOc2ccc3oc4cc(Cl)ccc4c(=O)c3c2)CC1`, the growth in [1] is 88%; in [2] it was 83.8%; in assay [3], 63.5%; in assay [4], 67.7%; in [5], 78%; in assay [6] it was 83.1%. The growth in assay [7] was 85.2%; in assay [8] it was 65.5%; in [9] it was 29.7%; in assay [10], 16.5%.
Regarding `CCOCc1cc(C(C)(C)C)ccc1O`, the growth in assay [1] is 110%; in assay [2] it was 98.3%; in [3], 102%; in assay [4], 94.5%; in [5], 93.8%; in assay [6], 105%. Moreover, the growth in assay [7] is 74.2%; in assay [8], 101%; in assay [9], 99.4%; in [10], 88.7%.
As to `Cc1cnc(-c2ccc(-c3ccc(NC(=O)Nc4c(F)cc(F)cc4F)cc3F)c3c2C(=O)NC3)[nH]1`, the growth in assay [1] was 58.1%; in assay [2], 52%; in assay [3] it was 3.34% (active); in assay [4] it was 50.3%; in assay [5], 83.6%; in assay [6], 50.4%. Also, the growth in assay [7] is 22.4%; in [8] it was 23.9%; in [9], 18.3%; in assay [10], -3.54% (active).
As to `CCC1=C[C@H]2CN(CCc3c([nH]c4ccccc34)[C@@](C(=O)OC)(c3cc4c(cc3OC)N(C)[C@H]3[C@@](O)(C(=O)OC)[C@H](OC(C)=O)[C@]5(CC)[C@@H]6C[C@@H]6CN6CC[C@]43[C@@H]65)C2)C1`, the growth is 13.2% in assay [1]; 35.5% in assay [2]; 30.1% in assay [3]; 14.7% in [4]; 28.9% in assay [5]; 19.1% in assay [6]. For the same compound, the growth is -15.2% (active) in assay [7], -5.97% (active) in [8], 4.19% (active) in assay [9] and -9.46% (active) in [10].
